SMILES strings stand for the structures. Values joined by “and” are separate entries in the source; they are usually repeats but may differ in a detail not shown here. Identical values can stand only once. Results filed as inconclusive are left out. The source holds several records for some structures; these can differ, active in one and inactive in another. Active and inactive are the calls of the source. Unless noted, calls come from the whole dose curve; as a rule, active = well fitted curve in the direction sought with a large enough effect in the repeat runs; inconclusive = weak or mixed curves; inactive = no such curve, though single readings can be large; an effect the other way counts as inactive or inconclusive.

The values that follow come from PubChem BioAssay (Tox21).

Experiment [1] can be described thus: qHTS assay to identify small molecule antagonists of the estrogen related receptor (ERR) signaling pathway from Tox21 library - cell viability counter screen (AID 1224834). Note: nearly all actives have a fitted effect of over 30% in size. Note: potency is the fitted concentration of half-maximal effect. An outline of the steps:
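ERR cells, 2,000/well; 6 h settle at 37 C/5% CO2; pin-tool compound transfer in DMSO; 17.5 h at 37 C; CellTiter-Fluor, 30 min; fluorescence intensity.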
For orientation: qHTS replaces the single test concentration by a dilution series.

The target in experiment [2] is Luciferin 4-monooxygenase (Photinus pyralis) (UniProt P08659). As to the kind of experiment: qHTS assay to identify small molecule inhibitors of firefly luciferase (AID 1224835). Note: nearly all actives have a fitted effect of over 25% in size. Note: potency is the fitted concentration of half-maximal effect. The essentials: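 Quantitative HTS format; KM concentrations of both substrates. Purified P. pyralis FLuc activity quantified from luminescence images.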
Chain of Luciferin 4-monooxygenase (Photinus pyralis) (P08659 whole entry, looked up): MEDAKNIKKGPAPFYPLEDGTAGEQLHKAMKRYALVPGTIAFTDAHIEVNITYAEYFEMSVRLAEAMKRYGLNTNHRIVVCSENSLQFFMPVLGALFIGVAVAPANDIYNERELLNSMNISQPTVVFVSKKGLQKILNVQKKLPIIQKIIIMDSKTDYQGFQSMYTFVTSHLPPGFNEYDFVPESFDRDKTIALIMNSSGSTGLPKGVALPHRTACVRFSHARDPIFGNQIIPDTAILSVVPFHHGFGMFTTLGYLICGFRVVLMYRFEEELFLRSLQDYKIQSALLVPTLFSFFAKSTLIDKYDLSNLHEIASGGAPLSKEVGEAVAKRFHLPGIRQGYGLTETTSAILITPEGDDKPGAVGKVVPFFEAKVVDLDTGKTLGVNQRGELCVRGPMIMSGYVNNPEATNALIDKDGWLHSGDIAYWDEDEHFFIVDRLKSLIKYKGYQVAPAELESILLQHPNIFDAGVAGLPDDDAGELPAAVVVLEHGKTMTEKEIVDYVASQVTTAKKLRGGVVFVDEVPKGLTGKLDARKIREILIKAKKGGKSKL
Experiment [3] in a line: qHTS assay to identify small molecule agonists of the constitutive androstane receptor (CAR) signaling pathway - cell viability counter screen (AID 1224836). Note: nearly all actives have a fitted effect of over 45% in size. Note: potency is the fitted concentration of half-maximal effect. An outline of the steps:
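Compound titrations (15 concentrations) went onto HepG2-CYP2B6-hCAR cells 4 h after seeding, alongside PK11195 at a final 0.75 uM; a 23 h, 37 C/5% CO2 incubation preceded CellTiter-Fluor viability measurement.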

Experiment [4] can be described thus: qHTS assay to identify small molecule antagonists of the constitutive androstane receptor (CAR) signaling pathway - cell viability counter screen (AID 1224837). Note: nearly all actives have a fitted effect of over 45% in size. Note: potency is the fitted concentration of half-maximal effect. An outline of the steps: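 Viability was measured with CellTiter-Fluor in a HepG2 line carrying stably transfected hCAR and a CYP2B6-2.2kb construct. Cells were exposed for 23 hr at 37 C to 15 compound concentrations with 50 nM CITCO as agonist.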

The target in experiment [5] is Nuclear receptor subfamily 1 group I member 3 (Homo sapiens) (UniProt Q14994). The experiment in a line: qHTS assay to identify small molecule agonists of the constitutive androstane receptor (CAR) signaling pathway (AID 1224839).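 For activation: HepG2 cells stably carrying human CAR and a CYP2B6 luciferase reporter.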 Note: nearly all actives have a fitted effect of over 15% in size. Note: potency is the fitted concentration of half-maximal effect. The essentials: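 In this screen, CAR-driven CYP2B6 promoter activity is measured by luminescence in HepG2-CYP2B6-hCAR cells after 24 h with test compounds and 0.75 uM PK11195 (final concentration).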
Chain of Nuclear receptor subfamily 1 group I member 3 (Homo sapiens) (Q14994 whole entry, looked up): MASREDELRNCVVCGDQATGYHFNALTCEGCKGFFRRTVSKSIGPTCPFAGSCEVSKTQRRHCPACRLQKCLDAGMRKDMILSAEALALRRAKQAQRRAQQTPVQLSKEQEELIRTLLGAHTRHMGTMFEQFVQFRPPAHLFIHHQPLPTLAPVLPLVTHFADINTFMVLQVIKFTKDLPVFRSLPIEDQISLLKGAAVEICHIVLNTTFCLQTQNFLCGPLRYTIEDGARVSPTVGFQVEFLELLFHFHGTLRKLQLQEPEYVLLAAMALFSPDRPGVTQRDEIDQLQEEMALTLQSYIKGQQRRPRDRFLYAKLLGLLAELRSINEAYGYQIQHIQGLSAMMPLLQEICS

Experiment [6] is described as follows: qHTS assay to identify small molecule antagonists of the estrogen related receptor signaling pathway with the pleiotropic PPARgamma coactivator (PGC) from Tox21 10K library - cell viability counter screen (AID 1224840; active = well fitted cell-killing curve with a large enough effect in the repeat runs, not every such curve was filed as active; note: nearly all actives have a fitted effect of over 40% in size; note: potency is the fitted concentration of half-maximal effect). The essentials:
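Multiplexed viability counter screen in the PGC/ERR cell line: cells treated with DMSO-dissolved compounds for 17.5 hours at 37 C, then viability measured as CellTiter-Fluor fluorescence.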

A short description of experiment [7]: qHTS assay to identify small molecule antagonists of the estrogen related receptor signaling pathway with the pleiotropic PPARgamma coactivator (PGC) from Tox21 10K library (AID 1224841; call rule not given here; note: actives are mostly falling curves and most rising ones were filed inactive; nearly all actives have a fitted effect of over 50% in size). The essentials:
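Steps: plate 2,000 PGC/ERR cells per well; incubate 6 h at 37 C with 5% CO2; transfer compounds from DMSO stocks by pin tool; incubate 18 h at 37 C; add One-Glo; measure luminescence 30 min later.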

A short description of experiment [8]: qHTS assay to identify small molecule agonists of the estrogen related receptor signaling pathway with the pleiotropic PPARgamma coactivator (PGC) from Tox21 10K library (AID 1224842). Note: nearly all actives have a fitted effect of over 15% in size. An outline of the steps: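 PGC/ERR reporter cells (NTP line) were seeded 2,000 per well, rested 6 h at 37 C/5% CO2, then pin-dosed with compounds in DMSO for 18 h at 37 C; luciferase read by One-Glo luminescence after 30 min at room temperature.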

In experiment [9] the target is Thyrotropin receptor (Homo sapiens) (UniProt P16473). The experiment in a line: qHTS assay to identify small molecule agonists of the thyroid stimulating hormone receptor (TSHR) signaling pathway (AID 1224843; calls by dose curve; note: nearly all actives have a fitted effect of over 45% in size). An outline of the steps:
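Using 15 concentrations per compound in triplicate, cAMP production was monitored in TSHR-HEK293 cells after 30 min compound incubation at RT; HTRF reagents followed, with fluorescence intensity recorded after 1 h.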

Experiment [10] in a line: qHTS assay to identify small molecule agonists of the hypoxia (HIF-1) signaling pathway - cell viability counter screen (AID 1224844; calls by dose curve; note: nearly all actives have a fitted effect of over 50% in size). The essentials: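 Cytotoxicity was measured in parallel with the HRE-driven beta-lactamase readout: after 17 hrs of compound exposure at 37C, HRE-bla ME-180 cells received CellTiter-Glo and luminescence was recorded 30 min later.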
A short description of experiment [11]: qHTS assay to identify small molecule agonists of H2AX (AID 1224845; active = well fitted activation curve with a large enough effect in the signal ratio in the repeat runs, not every such curve was filed as active; the % refers to the signal ratio). The essentials: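 Wild-type CHO-K1 cells plated overnight, then exposed 3 hr at 37C to compounds at 15 concentrations (0.76% DMSO). Lysed, then HTRF anti-pH2AX(S139)-cryptate/anti-H2AX-d2 detection after 24 hr at room temperature; emissions 665 and 620 nm.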
A short description of experiment [12]: qHTS assay to identify small molecule agonists of H2AX - cell viability counter screen (AID 1224847; calls by dose curve; note: nearly all actives have a fitted effect of over 30% in size; note: potency is the fitted concentration of half-maximal effect). The essentials:
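Read-out: CellTiter-Glo luminescence, 30 min RT. Cells: wild-type CHO-K1, 1000/well, 10% FBS, plated overnight at 37C. Treatment: 15 concentrations, 3 hr, 37C, 0.76% DMSO.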

Experiment [13] can be described thus: qHTS assay to identify small molecule antagonists of the estrogen related receptor (ERR) signaling pathway from Tox21 library (AID 1224848). Note: nearly all actives have a fitted effect of over 50% in size. An outline of the steps: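 Tox21 10K compounds in DMSO tested for ERR pathway antagonism in NTP's ERR cell line; 18 h, 37 C exposure; ONE-Glo luminescence.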
A short description of experiment [14]: qHTS assay to identify small molecule agonists of the estrogen related receptor (ERR) signaling pathway from Tox21 library (AID 1224849; calls by dose curve; note: nearly all actives have a fitted effect of over 15% in size). Conditions: ERR reporter cell line, ONE-Glo luciferase, 18 h. The essentials:
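Cells carrying the ERR reporter were plated and allowed to settle for 6 h, exposed to library compounds for 18 h at 37 C, then lysed with ONE-Glo and luminescence measured.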

Experiment [15] is described as follows: qHTS RealTime-Glo MT Cell Viability Assay in HepG2 cells - 24 hour (AID 1224867). Note: nearly all actives have a fitted effect of over 50% in size. An outline of the steps: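 Luminescence read-out: viable HepG2 cells reduce a prosubstrate to a NanoLuc substrate, giving a signal proportional to live cell number. Reads taken at 0, 8, 16, 24, 32 and 40 h of compound exposure at 37 C.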
A short description of experiment [16]: A CellTox Green Cytotoxicity Assay to monitor cytotoxicity in HEK293 cells - 0 hour (AID 1224869). Note: nearly all actives have a fitted effect of over 50% in size. An outline of the steps: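 Cells (HEK293, 600/well) and dye reagent are dispensed together. After 5 h at 37 C, 23 nL compound is pinned in. Plates stay at 37 C for 40 h with fluorescence read at 0h, 8h, 16h, 24h, 32h and 40h.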
Experiment [17] is described as follows: qHTS assay to identify small molecule agonists of the hypoxia (HIF-1) signaling pathway (AID 1224846; active = well fitted activation curve with a large enough effect in the signal ratio in the repeat runs, not every such curve was filed as active; the % refers to the signal ratio). An outline of the steps: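 Compounds from the Tox21 10K library, dissolved in DMSO, are tested for induction of a hypoxia response element–controlled beta-lactamase reporter in ME-180 cells. Exposure lasts 17 hrs at 37C after a 5 hr settling period, followed by CCF4-AM FRET substrate.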

A short description of experiment [18]: qHTS RealTime-Glo MT Cell Viability Assay in HEK293 cells - 32 hour (AID 1224868). Note: nearly all actives have a fitted effect of over 50% in size. Note: potency is the fitted concentration of half-maximal effect. An outline of the steps: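 Nonlytic real-time viability readout: viable cells convert prosubstrate to NanoLuc substrate, giving luminescence proportional to live cell number. HEK293, 600 cells/well, compound added after 5 h, continuous culture at 37 C.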
% is set by controls: 0 for no effect and ±100 for the full control effect.

Chain of Thyrotropin receptor (Homo sapiens) (P16473 whole entry, looked up): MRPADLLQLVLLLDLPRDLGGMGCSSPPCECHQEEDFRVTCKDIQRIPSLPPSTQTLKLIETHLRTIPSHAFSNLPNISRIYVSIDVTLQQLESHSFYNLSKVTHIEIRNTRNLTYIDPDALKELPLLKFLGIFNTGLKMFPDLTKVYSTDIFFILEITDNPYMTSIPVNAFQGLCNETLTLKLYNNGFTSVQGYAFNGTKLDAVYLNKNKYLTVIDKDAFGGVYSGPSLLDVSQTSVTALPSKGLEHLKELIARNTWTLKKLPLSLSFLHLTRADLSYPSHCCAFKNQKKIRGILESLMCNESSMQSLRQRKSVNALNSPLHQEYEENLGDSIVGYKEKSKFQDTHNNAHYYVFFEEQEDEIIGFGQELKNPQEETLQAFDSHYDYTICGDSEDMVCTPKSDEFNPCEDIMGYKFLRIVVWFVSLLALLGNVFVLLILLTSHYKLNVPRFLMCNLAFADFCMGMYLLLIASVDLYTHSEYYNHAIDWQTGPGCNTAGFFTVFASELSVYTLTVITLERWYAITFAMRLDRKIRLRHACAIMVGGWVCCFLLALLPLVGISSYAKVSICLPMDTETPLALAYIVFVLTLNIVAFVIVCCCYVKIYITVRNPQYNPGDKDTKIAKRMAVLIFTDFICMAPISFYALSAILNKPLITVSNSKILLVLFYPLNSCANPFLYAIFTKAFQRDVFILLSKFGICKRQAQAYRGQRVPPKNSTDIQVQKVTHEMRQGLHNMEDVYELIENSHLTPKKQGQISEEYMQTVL

For the compound `CC1Cc2ccccc2N1NC(=O)c1ccc(Cl)c(S(N)(=O)=O)c1` (stereo not given), the Potency result in [1], in experiment [2], in [3], in experiment [4], in experiment [5] and in [6] was “inactive” each time. Further, the Potency entry in [7], in experiment [8], in experiment [9], in experiment [10], in experiment [11] and in experiment [12] was “inactive” in each case. The Potency result in experiment [13], in experiment [15] and in experiment [16] was “inactive” each time. Also, the activity change, positive = activation was -17.1% (inactive) in experiment [14] (at 42.5 µM (top of the series)) and -13.4% (inactive) in [14] (at 92.4 µM (top of the series)).

`O=S(=O)(Oc1ccc(Cl)cc1Cl)c1ccccc1`: the Potency result in [1], in experiment [3], in [4], in [6], in experiment [7] and in experiment [9] was “inactive” throughout. Further, the Potency entry in [10], in experiment [11], in experiment [13], in experiment [15], in experiment [18] and in [16] was “inactive” in each case. Further, the Potency in [2] is 79.6 µM (active); in experiment [5], 15.6 µM (active) and 48.6 µM (active); in experiment [12], 91.4 µM (active) and 50.5 µM (active). For the same compound, the outcome in experiment [17] was inactive. In experiment [14] (at 92.4 µM (top of the series)), the activity change, positive = activation is -20% (inactive) and 8.74% (inactive).

In the case of `CN(C)c1ccc(C(=N)c2ccc(N(C)C)cc2)cc1`, the Potency in [1] is 24 µM (active) and 20.9 µM (active); in experiment [2] it was 55.7 µM (active) and inactive; in experiment [3], 24 µM (active) and 23.4 µM (active); in [4], 24 µM (active) and 26.3 µM (active); in experiment [6] it was 30.3 µM (active) and 20.9 µM (active); in experiment [18] it was 3.05 µM (active) and 2.97 µM (active). The Potency entry in experiment [5], in experiment [10] and in experiment [16] was “inactive” each time. Besides, in [17], the compound was classed as inactive.

`C=C1C2CCC(C2)C1(C)C` (stereo not given): the Potency entry in experiment [1], in [2], in experiment [3], in experiment [4], in [5] and in experiment [6] was “inactive” each time. Moreover, the Potency result in experiment [7], in [8], in [9], in experiment [10], in [11] and in experiment [12] was “inactive” in each case. The Potency entry in experiment [13], in experiment [15] and in [16] was “inactive” throughout. Also, the call in [17] was inactive. The activity change, positive = activation in experiment [14] (at 92.4 µM (top of the series)) is 0.557% (inactive) and 4.73% (inactive).

Consider `CN(CCOc1ccc(CC2SC(=O)NC2=O)cc1)c1ccccn1` (stereo not given), for which the Potency entry in experiment [1], in experiment [3], in [4], in experiment [5], in [6] and in experiment [9] was “inactive” in each case. Besides, the Potency entry in experiment [10], in experiment [11], in [15], in [18] and in experiment [16] was “inactive” each time. In addition, the Potency in [2] is 70.6 µM (active) and inactive. Besides, the call in experiment [17] was inactive.

In the case of `c1ccc2ccccc2c1`, the Potency entry in experiment [1], in experiment [2], in experiment [3], in experiment [4], in experiment [6] and in [7] was “inactive” throughout. In addition, the Potency result in experiment [8], in experiment [9], in experiment [10], in [11], in experiment [12] and in experiment [13] was “inactive” throughout. For the same compound, the Potency entry in [15] and in experiment [16] was “inactive” throughout. For the same compound, the compound was classed as inactive in experiment [17]. Further, the activity change, positive = activation in experiment [14] (at 92.4 µM (top of the series)) is 7.43% (inactive) and 7.09% (inactive).
